Assay results: PubChem BioAssay (NCATS)
Records with an inconclusive call do not appear. Activity calls are given as the source filed them. Unless noted, calls follow the shape of the dose curve; as a rule, active = well fitted inhibition curve with a large enough effect; inconclusive = small, poorly fitted or top-dose-only effect; inactive = flat fitted curve, though single readings scatter.

Legend:
[1] = qHTS Assay for Lipid Storage Modulators (AID 1519; calls by dose curve; as to activity change, negative = inhibition: % is scaled to controls: 0 for no effect and ±100 for the full control effect); settings: Drosophila S3 cells, BODIPY lipid droplet/cell ratio, laser cytometry, cells loaded with oleic acid; for activity change, negative = inhibition: at 57.5 µM (top of the series)
Summary of the method: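 Cells seeded at 5,000 per well were treated with compounds over a concentration series and loaded with oleic acid (400 uM, as added). Lipid droplet fluorescence (488 nm excitation, 500-530 nm channel) was read by laser-scanning cytometry and normalized to 20 uM Triacsin C.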

[2] = target: Ubiquitin carboxyl-terminal hydrolase 1 (Homo sapiens) (UniProt O94782); assay: Inhibitors of USP1/UAF1: Pilot qHTS (AID 504865); settings: purified USP1/UAF1, Ub-rhodamine cleavage fluorescence; series mostly up to 114 µM;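 also: rhodamine fluorescence freed from ubiquitin-rhodamine substrate followed over time; top concentration of the series differs between compounds; % is scaled to controls: 0 for no effect and ±100 for the full control effect; nearly all actives have a fitted effect of over 35% in size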
Sequence of Ubiquitin carboxyl-terminal hydrolase 1 (Homo sapiens) (O94782 whole entry, looked up): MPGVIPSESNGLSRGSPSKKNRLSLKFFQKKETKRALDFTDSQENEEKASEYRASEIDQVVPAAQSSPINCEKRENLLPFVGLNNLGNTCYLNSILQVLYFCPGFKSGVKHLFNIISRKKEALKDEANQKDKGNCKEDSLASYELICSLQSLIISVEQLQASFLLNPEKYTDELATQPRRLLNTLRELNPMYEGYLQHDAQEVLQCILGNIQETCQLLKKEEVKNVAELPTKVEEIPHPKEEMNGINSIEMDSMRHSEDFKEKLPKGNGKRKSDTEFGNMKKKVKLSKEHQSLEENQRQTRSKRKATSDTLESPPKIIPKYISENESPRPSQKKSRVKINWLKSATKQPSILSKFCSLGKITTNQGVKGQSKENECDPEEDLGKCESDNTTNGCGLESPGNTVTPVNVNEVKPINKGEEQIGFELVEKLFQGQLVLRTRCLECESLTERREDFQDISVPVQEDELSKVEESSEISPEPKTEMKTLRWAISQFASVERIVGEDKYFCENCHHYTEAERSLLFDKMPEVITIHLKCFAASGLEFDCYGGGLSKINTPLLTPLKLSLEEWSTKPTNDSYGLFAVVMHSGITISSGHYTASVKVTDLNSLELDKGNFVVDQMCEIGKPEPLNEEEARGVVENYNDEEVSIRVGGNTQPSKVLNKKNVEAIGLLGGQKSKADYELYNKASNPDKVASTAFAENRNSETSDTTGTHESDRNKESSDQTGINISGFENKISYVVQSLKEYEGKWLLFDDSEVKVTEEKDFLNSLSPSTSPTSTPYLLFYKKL
Summary of the method: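 Kinetic fluorescence assay: 1nM USP1/UAF1, 15 min compound preincubation, then 150nM Ub-Rho; 480/540 nm.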

[3] = target: Luciferin 4-monooxygenase (Photinus pyralis) (UniProt P08659); assay: Biochemical firefly luciferase enzyme assay for NPC (AID 624030);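 also: purified P. pyralis luciferase at 10 nM with luciferin and ATP substrate; 0% = DMSO and -100% = full luciferase inhibition by PTC124 control; nearly all actives have a fitted effect of over 70% in size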; settings: purified P. pyralis luciferase, luminescence, 5 min; series mostly up to 24.9 µM
Sequence of Luciferin 4-monooxygenase (Photinus pyralis) (P08659 whole entry, looked up): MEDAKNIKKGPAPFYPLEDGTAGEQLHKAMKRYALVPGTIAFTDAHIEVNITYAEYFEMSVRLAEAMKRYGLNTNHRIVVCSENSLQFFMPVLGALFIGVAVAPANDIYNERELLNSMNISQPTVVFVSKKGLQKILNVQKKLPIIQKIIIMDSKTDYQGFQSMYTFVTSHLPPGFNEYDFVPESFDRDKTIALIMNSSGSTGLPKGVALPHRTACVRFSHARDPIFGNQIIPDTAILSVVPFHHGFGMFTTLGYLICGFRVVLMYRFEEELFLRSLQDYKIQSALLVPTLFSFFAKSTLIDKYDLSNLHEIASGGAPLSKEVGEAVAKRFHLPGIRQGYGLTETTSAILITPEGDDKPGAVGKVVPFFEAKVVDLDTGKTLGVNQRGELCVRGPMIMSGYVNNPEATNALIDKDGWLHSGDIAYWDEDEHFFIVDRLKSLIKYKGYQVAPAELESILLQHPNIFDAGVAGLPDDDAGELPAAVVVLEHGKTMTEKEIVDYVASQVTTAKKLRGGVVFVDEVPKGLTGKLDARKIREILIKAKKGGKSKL
Summary of the method: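 Purified P. pyralis luciferase at 10 nM in 50 mM Tris Acetate (final), luminescence read within 5 minutes of enzyme addition to compounds. Activity normalised to PTC124 versus DMSO; concentration-response curves classed by r2, magnitude and activity.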

[4] = qHTS profiling for inhibitors of Plasmodium falciparum proliferation (AID 504749); also: potency is read from the fitted curve at half-maximal effect;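 as to activity, negative = inhibition: 0% = DMSO vehicle and full inhibition = artemisinin control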; as to all read-outs here: nearly all actives have a fitted effect of over 60% in size; settings: P. falciparum in erythrocytes, SYBR Green DNA, 72 h; for activity, negative = inhibition: at 28.7 µM (top of the series)
Summary of the method: (§1)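 Each compound contacts P. falciparum-infected red blood cells for 72 h at 37 C; lysis buffer (Tris, EDTA, saponin, Triton X, SYBR Green I) is added and fluorescence measured next morning; values normalized to controls.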

3D7 = assay: as above; settings: P. falciparum in erythrocytes, SYBR Green DNA, 72 h; series mostly up to 12.8 µM
Summary of the method: as §1

C2A = assay: as above; settings: P. falciparum in erythrocytes, SYBR Green DNA, 72 h; series mostly up to 12.8 µM
Summary of the method: as §1

CP217 = assay: as above; settings: P. falciparum in erythrocytes, SYBR Green DNA, 72 h; series mostly up to 12.8 µM
Summary of the method: as §1

CP237 = assay: as above; settings: P. falciparum in erythrocytes, SYBR Green DNA, 72 h; series mostly up to 12.8 µM
Summary of the method: as §1

CP238 = assay: as above; settings: P. falciparum in erythrocytes, SYBR Green DNA, 72 h; series mostly up to 12.8 µM
Summary of the method: as §1

CP252 = assay: as above; settings: P. falciparum in erythrocytes, SYBR Green DNA, 72 h; series mostly up to 12.8 µM
Summary of the method: as §1

CP291 = assay: as above; settings: P. falciparum in erythrocytes, SYBR Green DNA, 72 h; series mostly up to 12.8 µM
Summary of the method: as §1

CP297 = assay: as above; settings: P. falciparum in erythrocytes, SYBR Green DNA, 72 h; series mostly up to 12.8 µM
Summary of the method: as §1

ECU = assay: as above; settings: P. falciparum in erythrocytes, SYBR Green DNA, 72 h; series mostly up to 12.8 µM
Summary of the method: as §1

HB3 = assay: as above; settings: P. falciparum in erythrocytes, SYBR Green DNA, 72 h; series mostly up to 12.8 µM
Summary of the method: as §1

PAD = assay: as above; settings: P. falciparum in erythrocytes, SYBR Green DNA, 72 h; series mostly up to 12.8 µM
Summary of the method: as §1

PC26 = assay: as above; settings: P. falciparum in erythrocytes, SYBR Green DNA, 72 h; series mostly up to 12.8 µM
Summary of the method: as §1

SC27B = assay: as above; settings: P. falciparum in erythrocytes, SYBR Green DNA, 72 h; series mostly up to 12.8 µM
Summary of the method: as §1

[5] = measured here: cell count channel max response
[6] = measured here: lipid channel max response

CC(C)C1CCC(C(=O)NC(Cc2ccccc2)C(=O)O)CC1 (stereo not drawn)
inactive: activity change, negative = inhibition [1] 5.23% | Potency [2] | Potency [3] | activity, negative = inhibition ([4]; parasite line A) -12% | activity, negative = inhibition ([4]; parasite line B) 8.36% | Potency (3D7) | Potency (C2A) | Potency (CP217) | Potency (CP237) | Potency (CP238) | Potency (CP252) | Potency (CP291) | Potency (CP297) | Potency (ECU) | Potency (HB3) | Potency (PAD) | Potency (PC26) | Potency (SC27B)
2.86%: max response [1, 5]
10.2%: max response [1, 6]

CC1C2CCC3C4CC=C5CC(N(C)C)CC[C@@]5(C)C4CC[C@@]32CN1C (stereo partly drawn)
22.7%: max response [1, 6]
inactive: activity change, negative = inhibition [1] 6.04% | Potency [2] | Potency [3] | activity, negative = inhibition ([4]; parasite line A) 2.63% | activity, negative = inhibition ([4]; parasite line B) 0.451% | Potency (3D7) | Potency (C2A) | Potency (CP217) | Potency (CP237) | Potency (CP238) | Potency (CP252) | Potency (CP291) | Potency (CP297) | Potency (ECU) | Potency (HB3) | Potency (PAD) | Potency (PC26) | Potency (SC27B)
14%: max response [1, 5]

CC(=O)O[C@@]1(C(C)=O)CCC2C3CC(C)C4=CC(=O)CC[C@@]4(C)C3CC[C@]21C (stereo partly drawn)
inactive: activity change, negative = inhibition [1] -11.6% | Potency [3] | Potency (3D7) | Potency (CP237) | Potency (CP238) | Potency (CP291) | Potency (CP297) | Potency (PC26)
active: Potency ([4]; parasite line B) 12.6 µM
4.77%: max response [1, 5]
-5.62%: max response [1, 6]

COc1ccc2cc1Oc1ccc(cc1)CC1c3c(cc4c(c3Oc3cc5c(cc3OC)CCN(C)C5C2)OCO4)CCN1C (stereo not drawn)
21%: max response [1, 6]
5.9%: max response [1, 5]
active: Potency ([4]; parasite line A) 8.91 µM | Potency ([4]; parasite line B) 10 µM | Potency (3D7) 11.2 µM | Potency (C2A) 11.2 µM | Potency (CP217) 8.91 µM | Potency (CP237) 2.82 µM | Potency (CP238) 7.08 µM | Potency (CP252) 8.91 µM | Potency (CP291) 12 µM | Potency (CP297) 10.7 µM | Potency (ECU) 8.91 µM | Potency (HB3) 7.08 µM | Potency (PAD) 8.91 µM | Potency (PC26) 12 µM | Potency (SC27B) 7.08 µM
inactive: activity change, negative = inhibition [1] 10.7% | Potency [3]

N[C@@H]1C(O)OC(CO)C(O)C1O (stereo partly drawn)
inactive: activity change, negative = inhibition [1] 5.31% | Potency [2] | Potency [3] | activity, negative = inhibition ([4]; parasite line A) 3.86% | Potency (3D7) | Potency (C2A) | Potency (CP217) | Potency (CP237) | Potency (CP238) | Potency (CP252) | Potency (CP291) | Potency (CP297) | Potency (ECU) | Potency (HB3) | Potency (PAD) | Potency (PC26) | Potency (SC27B)
7.77%: max response [1, 5]
20.8%: max response [1, 6]

CC(=O)[C@]1(O)CCC2C3C=C(Cl)C4=CC(=O)C5CC5[C@@]4(C)C3CC[C@]21C (stereo partly drawn)
4.22%: max response [1, 5]
14.3%: max response [1, 6]
inactive: activity change, negative = inhibition [1] 8.7% | Potency [3] | activity, negative = inhibition ([4]; parasite line A) 6.27% | activity, negative = inhibition ([4]; parasite line B) 5.21% | Potency (3D7) | Potency (C2A) | Potency (CP217) | Potency (CP237) | Potency (CP238) | Potency (CP252) | Potency (CP291) | Potency (CP297) | Potency (ECU) | Potency (HB3) | Potency (PAD) | Potency (PC26) | Potency (SC27B)
